# According to ChEMBL document CHEMBL4513136, “CO-ADD screening of CSIC (Spain) compounds”:
# Entries with a potency or affinity are not part of this list.
# What was measured:
# Klebsiella pneumoniae = conditions: Concentration 32 ug.mL-1; ASSAY_TEST Inhibition of Bacterial Growth; detection method Absorption (OD600); MEDIA CAMHB; plate type 384well; NBS; CORNING #3640; time 18 hr
# Candida albicans = conditions: 32 ug/mL
# Cryptococcus neoformans = conditions: Concentration 32 ug.mL-1; ASSAY_TEST Inhibition of Fungal Growth; detection method Resazurin; Absorption (OD600-OD570); plate type 384well; NBS; CORNING #3640
Compound,Inhibition (Klebsiella pneumoniae) [%],Inhibition (Candida albicans) [%],Inhibition (Cryptococcus neoformans) [%]
COc1ccc(CN2C(=O)C(C)C2(Cc2cn(C(=O)OC(C)(C)C)c3ccccc23)C(=O)OC(C)(C)C)cc1 (stereo not drawn),15.95,7.68,-81.49
O=C(/C=C/c1ccccc1O)c1cc(O)c(O)cc1O,21.23,6.47,-81.74
O=C(Cc1cc(O)ccc1O)Nc1ccc(O)cc1O,6.35,4.45,-73.31
COc1ccc(NC(=O)Cc2cc(OC)ccc2OC)cc1,9.76,1.24,-67.4
O=C(Cc1cc(O)ccc1O)Nc1ccc(O)cc1,12.9,2.83,-32.05
O=C(OCc1ccccc1)N1C(=O)C(c2ccccc2NC(=O)C(F)(F)F)=C(O)C1Cc1ccccc1 (stereo not drawn),7.86,0.9,-95.18
Oc1ccc(O)c(-c2cn(-c3ccc(O)c(O)c3)nn2)c1,-0.99,3.17,-118.29
COc1ccc(OC)c(C(=O)CCc2ccc(O)cc2)c1,3.34,1.55,-66.83
COc1ccc(OC)c(-c2cn(-c3ccc(OC)c(OC)c3)nn2)c1,-16.63,10.9,-110.55
Oc1ccc(-n2cc(-c3cc(O)ccc3O)nn2)cc1,10.3,1.72,-19.32
COc1ccc(C(=O)/C=C/c2ccc(OC)cc2OC)cc1,-4.58,9.33,-93.49
COc1ccccc1/C=C/C(=O)c1cc(OC)c(OC)cc1OC,12.89,3.46,-68.54
O=C(Cc1cc(O)ccc1O)Nc1cc(O)ccc1O,9.18,0.34,-2.68
COc1ccc(OC)c(C(=O)/C=C/c2ccccc2O)c1,-4.68,16.8,-71.16
COc1ccc(OC)c(CC(=O)Nc2cc(OC)ccc2OC)c1,5.13,6.79,-78.53
COc1ccc(OC)c(CC(=O)Nc2ccc(OC)cc2OC)c1,9.85,16.6,-87.08
O=C(/C=C/c1c[nH]c2ccc(O)cc12)c1cc(O)ccc1O,6.02,4.1,-105.31
CC1C(=O)N(Cc2ccc(OCCN3CCOCC3)cc2)C1(Cc1ccccc1)C(=O)O (stereo not drawn),2.32,1.79,-59.46
COC(=O)C1(Cc2ccc(OCc3c(Cl)cccc3Cl)cc2)C(C)C(=O)N1Cc1ccc(OC)cc1 (stereo not drawn),5.7,7.8,-62.93
O=C(Nc1ccc(O)cc1O)Nc1cc(O)ccc1O,9.23,-2.25,15.83
COC(=O)c1c(C(Cc2ccccc2)NC(=O)OCc2ccccc2)[nH]c2ccccc12 (stereo not drawn),2.35,0.58,-63.52
COc1ccc(OC)c(C(=O)CCc2ccccc2O)c1,4.74,4.16,-73.15
COc1ccc(OC)c(C(=O)/C=C/c2c[nH]c3ccc(OC)cc23)c1,2.62,3.54,-74.27
O=C(CCc1ccc(O)cc1O)c1cc(O)ccc1O,10.96,3.81,-52.63
COc1ccc(OC)c(NC(=O)Nc2ccc(OC)cc2OC)c1,6.68,-0.5,-79.12
COc1ccc(OC)c(C(=O)/C=C/c2ccc(O)cc2)c1,-6.02,2.83,-65.46
